In PubChem BioAssay (NCI):
About 79,000 compounds went through this panel and 15% of them were active in at least one assay; those are over-represented in the sample as a whole. Calls of active or inactive are those of the source. Cut-off read from the data, not from the text of the source: active = growth inhibition above about 70%; inactive = the rest.

What was measured:
[1] = NCI Yeast Anticancer Drug Screen. Data for the wt1 strain (AID 149);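 note: 0% = growth of vehicle-treated wt1 cultures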; details: S. cerevisiae wt1 strain (SPY 50644) growth inhibition, active compounds read high
Procedure, shortened: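 Vehicle-normalised growth inhibition; strain wt1; compound exposure.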

[2] = NCI Yeast Anticancer Drug Screen. Data for the rad50EPP+ strain (AID 151);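 note: 0% = growth of vehicle-treated control cultures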; details: S. cerevisiae rad50 mutant strain, active compounds read high
Procedure, shortened: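 Strain rad50EPP+; compound exposure; % growth inhibition vs vehicle.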

[3] = NCI Yeast Anticancer Drug Screen. Data for the mgt1 strain (AID 153); details: S. cerevisiae mgt1 mutant growth inhibition, active compounds read high
Procedure, shortened: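 Read-out: yeast growth inhibition vs vehicle control. Strain mgt1, drawn from a panel altered in DNA damage repair or cell cycle control.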

[4] = NCI Yeast Anticancer Drug Screen. Data for the rad50 strain (AID 155);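 note: 0% = growth of vehicle-only cultures of the same strain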; details: S. cerevisiae rad50 strain growth inhibition, active compounds read high
Procedure, shortened: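 A DNA repair-deficient yeast mutant serves as the test organism; compound-induced growth inhibition is calculated against vehicle-treated cells.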

[5] = NCI Yeast Anticancer Drug Screen. Data for the mec2-1 strain (AID 157); details: S. cerevisiae mec2-1 strain, active compounds read high
Procedure, shortened: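 Cells of the genetically defined mec2-1 yeast strain are incubated with test compound. Inhibition of growth is calculated against vehicle-treated controls.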

[6] = NCI Yeast Anticancer Drug Screen. Data for the rad14 strain (AID 159);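 note: 0% = growth of vehicle-treated control cultures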; details: S. cerevisiae rad14 strain growth inhibition, active compounds read high
Procedure, shortened: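 Vehicle-treated cultures served as the baseline for growth inhibition of a DNA repair-mutant yeast strain exposed to each compound.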

[7] = NCI Yeast Anticancer Drug Screen. Data for the sgs1 mgt1 strain (AID 161);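 note: 0% = growth of cultures given vehicle only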; details: S. cerevisiae sgs1 mgt1 strain, active compounds read high
Procedure, shortened: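 Test agents were incubated with a DNA-repair-mutant yeast strain. Growth was then read and compared against vehicle-treated controls.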

[8] = NCI Yeast Anticancer Drug Screen. Data for the cln2 rad14 strain (AID 165);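 note: 0% = growth equal to vehicle treated cultures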; details: S. cerevisiae cln2 rad14 strain, active compounds read high
Procedure, shortened: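 The screen exposed genetically defined yeast (cln2 rad14) to test compounds and scored growth inhibition relative to vehicle-treated controls.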

[9] = NCI Yeast Anticancer Drug Screen. Data for the bub3 strain (AID 167); details: S. cerevisiae bub3 mutant strain, active compounds read high
Procedure, shortened: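 Inhibition values come from growth of compound-treated mutant yeast normalised to vehicle-treated controls.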

[10] = NCI Yeast Anticancer Drug Screen. Data for the wt2 strain (AID 169);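 note: 0% = growth of vehicle-treated yeast cultures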; details: S. cerevisiae wt2 strain growth inhibition, active compounds read high
Procedure, shortened: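 Steps: yeast strain treated with compound; growth recorded; inhibition calculated relative to cultures given vehicle alone.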

[11] = NCI Yeast Anticancer Drug Screen. Data for the mlh1 strain (AID 171);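 note: 0% = growth of vehicle-treated control cultures of the same strain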; details: S. cerevisiae mlh1 strain growth inhibition, active compounds read high
Procedure, shortened: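 Yeast screen: mutant strain plus compound, growth scored against vehicle control wells.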

[12] = NCI Yeast Anticancer Drug Screen. Data for the sgs1 strain (AID 173);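 note: 0% = growth of vehicle-only control cultures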; details: S. cerevisiae sgs1 mutant, active compounds read high
Procedure, shortened: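 Inhibition of yeast growth served as the measure. The mutant strain was treated with each compound, and growth was normalised to cultures receiving vehicle alone.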

[13] = NCI Yeast Anticancer Drug Screen. Data for the mlh1 rad18 strain (AID 175); details: S. cerevisiae mlh1 rad18 strain growth inhibition, active compounds read high
Procedure, shortened: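 Compound-treated yeast growth, normalised to vehicle controls. Strain bears defined DNA repair mutations.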

[14] = NCI Yeast Anticancer Drug Screen. Data for the rad18 strain (AID 177); details: S. cerevisiae rad18 mutant growth inhibition, active compounds read high
Procedure, shortened: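 Inhibition values reflect reduced yeast growth compared with vehicle-treated controls, using a strain engineered with a DNA damage repair defect.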

[15] = NCI Yeast Anticancer Drug Screen. Data for the CLN2oe strain (AID 163);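 note: 0% = growth of vehicle-only control cultures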; details: S. cerevisiae CLN2oe strain, active compounds read high
Procedure, shortened: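 Strain altered in cell-cycle control, incubated with compound; growth compared to solvent-treated controls.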

[16] = at 5.0 µM (retest, dose inferred, filed as 0.5)
[17] = at 50.0 µM (retest, dose inferred, filed as 5.0)

Measured: growth inhibition

NC(=S)N1N=C2c3ccccc3CC[C@H]2[C@@H]1c1ccc(Cl)cc1
active: [1]; at 100.0 µM 90% | [3]; at 100.0 µM 85% | [4]; [17] 78% | [4]; at 50.0 µM 83% | [4]; at 100.0 µM 85% | [5]; [17] 90% | [5]; at 50.0 µM 85.8% | [5]; at 100.0 µM 88% | [6]; at 100.0 µM 82% | [7]; [17] 79% | [7]; at 50.0 µM 84.8% | [8]; [17] 91% | [8]; at 50.0 µM 84.7% | [9]; [17] 93% | [9]; at 50.0 µM 83.2% | [9]; at 100.0 µM 89% | [10]; at 100.0 µM 89% | [11]; at 100.0 µM 89% | [12]; at 100.0 µM 91% | [13]; [17] 93% | [13]; at 50.0 µM 80.2% | [14]; at 100.0 µM 89%
inactive: [1]; at 1.2 µM 11% | [1]; at 3.7 µM 9% | [1]; at 11.0 µM 31% | [1]; at 33.0 µM 46% | [2]; at 1.2 µM -14% | [2]; at 3.7 µM -10% | [2]; at 11.0 µM -14% | [2]; at 33.0 µM 8% | [2]; at 100.0 µM 37% | [3]; at 1.2 µM 7% | [3]; at 3.7 µM -10% | [3]; at 11.0 µM 0% | [3]; at 33.0 µM 29% | [4]; at 1.2 µM -6% | [4]; at 3.7 µM -2% | [4]; [16] -20% | [4]; at 11.0 µM 29% | [4]; at 33.0 µM 36% | [5]; at 1.2 µM -17% | [5]; at 3.7 µM 9% | [5]; [16] 7% | [5]; at 11.0 µM 23% | [5]; at 33.0 µM 58% | [6]; at 1.2 µM -28% | [6]; at 3.7 µM -20% | [6]; at 11.0 µM -10% | [6]; at 33.0 µM -3% | [7]; [16] -15% | [8]; [16] 12% | [9]; at 1.2 µM -12% | [9]; at 3.7 µM 9% | [9]; [16] 34% | [9]; at 11.0 µM 26% | [9]; at 33.0 µM 46% | [10]; at 1.2 µM 8% | [10]; at 3.7 µM 14% | [10]; at 11.0 µM 11% | [10]; at 33.0 µM 35% | [11]; at 1.2 µM 2% | [11]; at 3.7 µM 2% | [11]; at 11.0 µM 28% | [11]; at 33.0 µM 51% | [12]; at 1.2 µM 22% | [12]; at 3.7 µM 33% | [12]; at 11.0 µM 46% | [12]; at 33.0 µM 67% | [13]; [16] 7% | [14]; at 1.2 µM 1% | [14]; at 3.7 µM 8% | [14]; at 11.0 µM -9% | [14]; at 33.0 µM 45%

CN(CCOc1ccc(Cl)cc1)CCOc1ccc(Cl)cc1
active: [1]; at 100.0 µM 99% | [3]; at 33.0 µM 98% | [3]; at 100.0 µM 99% | [4]; at 33.0 µM 97% | [4]; [17] 97% | [4]; at 50.0 µM 99.2% | [4]; at 100.0 µM 99% | [5]; at 33.0 µM 93% | [5]; [17] 99% | [5]; at 50.0 µM 99.5% | [5]; at 100.0 µM 99% | [6]; at 33.0 µM 99% | [6]; at 100.0 µM 99% | [7]; [17] 99% | [7]; at 50.0 µM 99.7% | [15]; at 33.0 µM 90% | [15]; at 100.0 µM 99% | [8]; [17] 97% | [8]; at 50.0 µM 99.5% | [9]; at 33.0 µM 97% | [9]; [17] 98% | [9]; at 50.0 µM 99.6% | [9]; at 100.0 µM 97% | [10]; at 33.0 µM 89% | [10]; at 100.0 µM 99% | [11]; at 33.0 µM 98% | [11]; at 100.0 µM 99% | [12]; at 33.0 µM 98% | [12]; at 100.0 µM 99% | [13]; [17] 99% | [13]; at 50.0 µM 99.5% | [14]; at 33.0 µM 80% | [14]; at 100.0 µM 99%
inactive: [1]; at 1.2 µM 7% | [1]; at 3.7 µM 7% | [1]; at 11.0 µM 10% | [1]; at 33.0 µM 39% | [2]; at 1.2 µM 4% | [2]; at 3.7 µM 7% | [2]; at 11.0 µM 7% | [2]; at 33.0 µM 3% | [2]; at 100.0 µM 56% | [3]; at 1.2 µM 3% | [3]; at 3.7 µM 13% | [3]; at 11.0 µM 57% | [4]; at 1.2 µM 11% | [4]; at 3.7 µM 17% | [4]; [16] 13% | [4]; at 11.0 µM 51% | [5]; at 1.2 µM 12% | [5]; at 3.7 µM 16% | [5]; [16] 5% | [5]; at 11.0 µM 36% | [6]; at 1.2 µM 28% | [6]; at 3.7 µM 25% | [6]; at 11.0 µM 48% | [7]; [16] 25% | [15]; at 1.2 µM 20% | [15]; at 3.7 µM 18% | [15]; at 11.0 µM 50% | [8]; [16] 11% | [9]; at 1.2 µM 16% | [9]; at 3.7 µM 23% | [9]; [16] 10% | [9]; at 11.0 µM 60% | [10]; at 1.2 µM 8% | [10]; at 3.7 µM 11% | [10]; at 11.0 µM 26% | [11]; at 1.2 µM 13% | [11]; at 3.7 µM 17% | [11]; at 11.0 µM 41% | [12]; at 1.2 µM 18% | [12]; at 3.7 µM 23% | [12]; at 11.0 µM 48% | [13]; [16] 22% | [14]; at 1.2 µM 14% | [14]; at 3.7 µM 11% | [14]; at 11.0 µM 23%
